The source of these data is PubChem BioAssay AID2158 (National Center for Advancing Translational Sciences (NCATS), 2009).

SMILES strings stand for the structures. Where “and” joins values, the source holds several entries; their conditions need not be identical. Equal values may be shown once. Inconclusive results are not listed. Where a structure was tested more than once in an assay, its records may differ in their call. Calls of active or inactive are those of the source. Calls follow the shape of the dose curve; as a rule, active = well fitted inhibition curve with a large enough effect; inconclusive = small, poorly fitted or top-dose-only effect; inactive = no such curve, though single readings can be large or run the other way.
Potency is read from the fitted curve at half-maximal effect.

Cruzipain (Trypanosoma cruzi), sequence (P25779 123-467 limits assumed): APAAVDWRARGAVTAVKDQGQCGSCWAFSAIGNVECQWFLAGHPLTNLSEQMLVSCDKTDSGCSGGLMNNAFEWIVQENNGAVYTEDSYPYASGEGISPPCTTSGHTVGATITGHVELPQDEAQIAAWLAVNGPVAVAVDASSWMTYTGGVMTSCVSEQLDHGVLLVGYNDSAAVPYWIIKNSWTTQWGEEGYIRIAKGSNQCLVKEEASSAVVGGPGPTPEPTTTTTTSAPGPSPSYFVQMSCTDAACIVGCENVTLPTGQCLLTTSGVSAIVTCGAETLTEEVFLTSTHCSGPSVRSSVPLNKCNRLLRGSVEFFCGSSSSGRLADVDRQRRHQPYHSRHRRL

The experiment deals with Cruzipain (Trypanosoma cruzi) (UniProt P25779). Put plainly: Confirmation qHTS Assay for Inhibitors of Cruzain. Also: nearly all actives have a fitted effect of over 40% in size.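 As to activity change, negative = inhibition: plate controls were uninhibited enzyme control for no effect and buffer wells lacking enzyme for full effect.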 To be noted: purified cruzain, Z-FR-AMC fluorescence, 0.01% Triton. The procedure:
Cruzain is a cysteine protease from the tropical parasite Trypanosoma cruzi. This assay protocol is a follow-up and confirmation of related AID 1478 (qHTS Assay for Promiscuous and Specific Inhibitors of Cruzain -- with detergent). Cruzain was assayed by the use of fluorogenic coumarin-based substrate Z-FR-AMC: proteolytic cleavage releases AMC, whose fluorescence is measured at 360 nm excitation and 450 nm emission. Purified cruzain was supplied by the labs of Prof. James McKerrow and Brian Shoichet, UC San Francisco. This assay had 0.01% Triton X-100 concentration. See following references for additional details: Jadhav A, et al. J Med Chem. 2010 Jan 14;53(1):37-51. Mott BT, et al. J Med Chem. 2010 Jan 14;53(1):52-60. Assay Provider: Shoichet, Brian; University of California, San Fancisco Screening Center PI: Austin, C.P. Screening Center: NIH Chemical Genomics Center [NCGC]
Buffer: 100 mM Sodium Acetate, pH 5.5, 5 mM DTT, Triton X-100 concentration: 0.01%. Reagents/Controls: Buffer in columns 3 and 4 as negative control (no enzyme). Substrate solution: 2 uM final concentration of Z-FR-AMC (catalog number I-1160, Bachem) dispensed throughout the plate. Enzyme: 1.5 nM Cruzain final concentration in columns 1, 2, 5-48. Column 1 is neutral (100% activity). Column 2 contained titration of covalent inhibitor K11777, starting concentration 1 mM, then 1:2 dilution in duplicate). Assay Steps: Three uL of enzyme or buffer were dispensed to 1536-well Greiner black solid bottom plates. Compounds and controls (23 nL) were transferred via Kalypsys PinTool. The plates were incubated for 15 min at room temperature, and then 1 uL of substrate solution was added to start the reaction. The plates were immediately transferred to and read 4 times every 30 seconds for 2 min on ViewLux High-throughput CCD imager (Perkin-Elmer) using 360 nm excitation and 450 nm emission fluorescence protocol. The fluorescence intensity difference between the third and the first time points (time lapse of 60 seconds) was used to compute reaction progress.
For the molecule `Nc1ccc2c(c1)C(=O)C(=O)c1ccccc1-2`, the activity change, negative = inhibition is -54.3% (inactive).
`CC(C)(C)OC(=O)NCC(=O)NNC(=O)c1cc2ccccc2[nH]1`: the activity change, negative = inhibition is -2.11% (inactive).
As to `COc1nc(C#N)nc(N2CCCC2)n1`, the Potency was 3.98 µM (active).
For the molecule `CCCCNC(=O)Cn1c(SCc2cccc(F)c2)nc2ccncc21`, the activity change, negative = inhibition is -27.5% (inactive).
Same read-out and setting: then `CCOc1ccc(CN2C(=O)c3ccccc3Sc3ccc(C(=O)NCc4ccc(C)cc4)cc32)cc1`, with 0.925% (inactive); and `N#Cc1nc(-c2cccs2)oc1N1CCOCC1`, with -30.8% (inactive).
For the molecule `O=C(Cc1ccccc1)NCC(=O)OCC(=O)c1cccc2ccccc12`, the Potency is 25.1 µM (active).
For `CC(C)(C)OC(=O)NCc1nnc(-c2cc3ccccc3[nH]2)s1`, the activity change, negative = inhibition was -12.9% (inactive).
The same measure, in the same setting: then `O=C(Nc1ccc(N2CCCC2)cc1)c1ccc(Br)o1`, with -25% (inactive).
Regarding `O=C(NCc1ccco1)c1ccc2nc3sc4c(c3c(=O)n2c1)CCCC4`, the Potency was 28.2 µM (active).
On to `CCCCNC(=O)C(CC)n1c(SCc2cccc(F)c2)nc2ccncc21` (stereo not given), for which the activity change, negative = inhibition was -13.4% (inactive).
With `N#Cc1nc(NCCO)nc(Nc2ccccc2)n1`, the Potency was 1.58 µM (active).
On to `O=C(CNC(=O)c1ccc2cc[nH]c2c1)OC(C(=O)Nc1cc(C(F)(F)F)ccc1Cl)c1ccccc1` (stereo not given), for which the Potency was 12.6 µM (active).
Same read-out and setting: then `CNC(=O)c1ccc2nc(-c3ccco3)c(-c3ccco3)nc2c1`, with 7.08 µM (active).
On to `CCOC(=O)N1CCC(=C2c3ccc(Cl)cc3CCc3cccnc32)CC1`, for which the activity change, negative = inhibition was -13.4% (inactive).
Still for that read-out and setting: then `CC(C)(C)OC(=O)Cc1nnc(C(C(=O)OCc2ccccc2)c2ccccc2)s1` (stereo not given), with -12.2% (inactive).
For the molecule `CC1(C)Cc2c(C#N)c(N3CCN(C(=O)c4ccccc4)CC3)nc(-c3ccco3)c2CS1`, the Potency is 15.8 µM (active).
On the same count and under the same terms, then `CC(=O)n1cc(/C=C2/N=C(c3ccccc3)OC2=O)c2ccccc21`, with 0.794 µM (active); and `Cc1cccc(OCCCn2c(CCNC(=O)C3CCCCC3)nc3ccccc32)c1`, with 794 nM (active) and 708 nM (active).
Regarding `Cc1ccccc1-n1c(C)cc(/C=C2/C(=N)N3C(c4ccccc4)=CSC3=NC2=O)c1C`, the activity change, negative = inhibition is -3.9% (inactive).
On the same count and under the same terms, then `CC(C)(C)OC(=O)Cc1nnc(CNC(=O)c2ccccc2)s1`, with -0.719% (inactive).
Turning to `CC(C)(C)c1ccc(-c2nc(SCC(=O)Nc3ccc(Cl)cc3)[nH]c(=O)c2C#N)cc1`, the Potency is 12.6 µM (active).
On the same count and under the same terms, as for `O=c1cc(-c2ccccc2Cl)oc2c(NS(=O)(=O)c3cc(Cl)cc(Cl)c3O)ccc(O)c12`, the figure is 7.08 µM (active); as for `O=C(CNC(=O)c1ccncc1)OC(C(=O)Nc1cc(C(F)(F)F)ccc1Cl)c1ccccc1` (stereo not given), 25.1 µM (active).
Regarding `COc1ccc(OC)c(C(=O)COC(=O)CNC(=O)C2CCCCC2)c1`, the Potency was 7.08 µM (active).
On the same count and under the same terms, as for `COc1ccccc1NC(=O)C(OC(=O)CNC(=O)c1ccccc1)c1ccccc1` (stereo not given), the figure is 10 µM (active).
Turning to `COc1cccc(CN2C(=O)c3ccccc3Sc3ccc(C(=O)NCCc4ccc(Cl)cc4)cc32)c1`, the activity change, negative = inhibition is 5.18% (inactive).
`NC(=S)N/N=C/c1ccc(-c2ccc(Cl)c(Cl)c2)o1`: the Potency was 2 µM (active).
The same measure, in the same setting: as for `N#Cc1nc(Nc2ccc(F)cc2)nc(NC2CCCC2)n1`, the figure is 0.126 µM (active).
The same measure, in the same setting: as for `CC(C)Nc1nc(C#N)nc(Nc2ccccc2)n1`, the figure is 0.891 µM (active).
Take `Cc1cccc(C(=O)NC2CCN(C#N)CC2)c1`: the activity change, negative = inhibition is -3.52% (inactive) and 7.39% (inactive).
For the molecule `O=C(CNC(=O)C1CCCCC1)OCC(=O)c1ccc(-c2ccccc2)cc1`, the Potency is 1.58 µM (active).
In the case of `CC(C)(C)OC(=O)NCc1nnc(-c2cc3ccccc3[nH]2)o1`, the activity change, negative = inhibition was 0.21% (inactive).
`CN(C)c1nc(C#N)nc(N2CCOCC2)n1`: the Potency was 10 µM (active) and 8.91 µM (active).
Take `O=C(CNC(=O)c1ccccc1)OC(C(=O)Nc1cc(C(F)(F)F)ccc1Cl)c1ccccc1` (stereo not given): the Potency was 5.01 µM (active); the activity change, negative = inhibition is -10.9% (inactive) and -27.8% (inactive).
As to `O=C(CCN1C(=O)/C(=C/C=C/c2ccccc2)SC1=S)Nc1nccs1`, the activity change, negative = inhibition is 1.52% (inactive).
Regarding `O=C(COC(=O)CNC(=O)C1CCCCC1)Nc1ccc2ccccc2c1`, the Potency is 12.6 µM (active).
As for `O=C(c1ccco1)N1CCN(c2ncnc3c2[nH]c2ccc(Cl)cc23)CC1`, the activity change, negative = inhibition was -37.6% (inactive).
For the molecule `O=C(NCc1ccc2c(c1)OCO2)c1ccc2c(c1)N(Cc1c(F)cccc1Cl)C(=O)c1ccccc1S2`, the activity change, negative = inhibition was 3.42% (inactive).
